An excerpt weighted towards active compounds, which were near 6.5% of everything screened.
A340 absorber = absorbance at 340 nm. compound absorbance at 340 nm, fold over control. fold change at 10 µM. AID 708. 65,000 tested, under 10 active;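 active = at 10 µM dose, initial 340 nm absorbance at least 2 fold that of control wells; inactive = change under 2 fold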;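 also: initial absorbance extrapolated from kinetic A340 decline of NADH oxidation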
MK inhibit = S. pneumoniae mevalonate kinase inhibition; inhibition, % at 10 µM; purified MK, PK/LDH-coupled NADH absorbance 340 nm; 0.48% of 65,000 active;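 active = ranked among the strongest by inhibition in the single 10 µM screen, a fixed top-ranked set picked for dose follow-up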
NADH coupling = blocks coupling enzymes of NAD/NADH assays | coupled PK/LDH NADH assays, four targets | IC50, µM (highest dose often 10 µM), for inactives: top-dose inhibition | 0.02% of 65,000 active | AID 774;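 active = single-dose screening hits from any of four coupled enzyme assays that gave an IC50 when retested across doses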;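 also: the DPM-DC format reads NADH fluorescence rather than 340 nm absorbance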
Spn DPM-DC inh = inhibitors of Streptococcus pneumoniae diphosphomevalonate decarboxylase. purified DPM-DC, PK/LDH coupled NADH fluorescence. calls only at 10 µM. 0.49% of 65,000 active;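 active = the 320 compounds with the highest percent inhibition in the single-dose primary screen, excluding strongly autofluorescent ones, cut at about 32% in these data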;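 also: kinetic rate of NADH fluorescence loss reporting ADP formed by the decarboxylase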
Spn PMK inh = S. pneumoniae PMK inhibition; purified PMK, PK/LDH-coupled NADH absorbance 340 nm; inhibition, % at 10 µM; 0.49% of 65,000 active;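 active = top-ranked compounds by inhibition in the single 10 µM screen, taking a fixed number of the strongest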;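 also: 0% = full reaction with DMSO carrier and 100% = background rate without enzyme reaction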
Fluor 339 460 = intrinsic fluorescence of library compounds, ex339/em460 – biochemical, MLSMR library, data from DPM-DC assay, artefact control, profiling panel | 5.5% of 65,000 active | compound autofluorescence, ex339/em460 nm, NADH buffer; hits give high values; 1 = no-compound wells, NADH background | fluorescence fold increase at 10 µM | AID 709;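 active = at 10 µM, mean starting fluorescence two-fold or more over control wells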;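 also: signal is the first read of a kinetic run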
* = called active by the depositor.

Results for COC(=O)c1cc(COc2ccc3oc(C)c(C(=O)OC)c3c2)c(C)o1 ?
A340 absorber: 1; MK inhibit: 3; NADH coupling: 4%; Spn DPM-DC inh: inactive; Spn PMK inh: 9; Fluor 339 460: 1.1

What do the screens show for `Cc1cccn2c(=O)c3cc(C(=O)N(C)C)n(C)c3nc12`?
A340 absorber: 1.1; MK inhibit: 8; NADH coupling: 9%; Spn PMK inh: 10; Fluor 339 460: 4.9*

How did CN(C(=O)c1ccncc1)c1nnc(-c2ccccn2)s1 do in these assays?
A340 absorber: 1; MK inhibit: 0; NADH coupling: 15%; Spn DPM-DC inh: inactive; Spn PMK inh: 21; Fluor 339 460: 3.1*

What do the screens show for `CCc1nc(NCC2CCCO2)c(C#N)c2c1COC(C)(C)C2` (configuration not stated)?
A340 absorber: 1; MK inhibit: 0; NADH coupling: 7%; Spn PMK inh: 13; Fluor 339 460: 2.3*

How did COc1ccc(-c2cc(C(=O)Nc3cnn(Cc4ccccc4C)c3)no2)cc1OC do in these assays?
A340 absorber: 1; MK inhibit: 0; NADH coupling: 12%; Spn DPM-DC inh: inactive; Spn PMK inh: 23; Fluor 339 460: 2.4*

How did O=C(NCCCn1ccnc1)C1c2ccccc2Oc2ccccc21 do in these assays?
A340 absorber: 1; MK inhibit: 9; NADH coupling: 7%; Spn DPM-DC inh: inactive; Spn PMK inh: 9; Fluor 339 460: 1.2

Results for O=C1CSc2ccc(C(=O)N3CCN(c4ccccn4)CC3)cc2N1 ?
A340 absorber: 1; MK inhibit: 2; NADH coupling: 4%; Spn DPM-DC inh: inactive; Spn PMK inh: 10; Fluor 339 460: 1.1

How did Cc1nn(-c2ccccc2)c2sc(C(=O)n3cccn3)cc12 do in these assays?
A340 absorber: 1.1; MK inhibit: 6; NADH coupling: 9%; Spn PMK inh: 11; Fluor 339 460: 2.2*

Results for COc1ccc(C)cc1S(=O)(=O)N(CC(=O)N1CCCC1)c1ccccc1 ?
A340 absorber: 1; MK inhibit: 4; NADH coupling: 5%; Spn DPM-DC inh: inactive; Spn PMK inh: 12; Fluor 339 460: 1.1

Results for COc1nc(-c2ccccc2)ccc1-c1noc(COc2ccccc2)n1 ?
A340 absorber: 1.1; MK inhibit: 17; NADH coupling: 9%; Spn PMK inh: 0; Fluor 339 460: 2.1*

Results for COc1cc(NC(=O)c2ccc3c(c2)OCO3)c2ncccc2c1 ?
A340 absorber: 1.1; MK inhibit: 5; NADH coupling: 19%; Spn DPM-DC inh: active; Spn PMK inh: 7; Fluor 339 460: 3*

What do the screens show for `CCOc1nc(-c2ccccc2)ccc1-c1noc(-c2ccco2)n1`?
A340 absorber: 1; MK inhibit: 0; NADH coupling: 16%; Spn DPM-DC inh: inactive; Spn PMK inh: 19; Fluor 339 460: 2.6*

How did CCOCCCn1c(=S)[nH]c2cc(C(=O)N3CCOCC3)ccc2c1=O do in these assays?
A340 absorber: 1; MK inhibit: 10; NADH coupling: 7%; Spn DPM-DC inh: inactive; Spn PMK inh: 11; Fluor 339 460: 1

Results for COCC(=O)NC1CCN(C(=O)NCc2ccccc2)CC1 ?
A340 absorber: 1; MK inhibit: 0; NADH coupling: 7%; Spn DPM-DC inh: inactive; Spn PMK inh: 20; Fluor 339 460: 1.1

How did O=C(Nc1ccc(F)cc1)N(Cc1ccco1)Cc1cc2cc3c(cc2[nH]c1=O)OCO3 do in these assays?
A340 absorber: 1; MK inhibit: 6; NADH coupling: 16%; Spn PMK inh: 21; Fluor 339 460: 2.7*

What do the screens show for `CN(Cc1cccs1)C(=O)COc1ccc(-c2nnco2)cc1`?
A340 absorber: 1; MK inhibit: 9; NADH coupling: 5%; Spn DPM-DC inh: inactive; Spn PMK inh: 5; Fluor 339 460: 1.1

How did CCOC(=O)c1snc2c(=O)[nH]cnc12 do in these assays?
A340 absorber: 1.1; MK inhibit: 4; NADH coupling: 7%; Spn PMK inh: 10; Fluor 339 460: 3.7*

How did Cc1cc(C)n2cc(CSC3=NCCS3)nc2n1 do in these assays?
A340 absorber: 1; MK inhibit: 0; NADH coupling: 1%; Spn PMK inh: 2; Fluor 339 460: 4.8*

What do the screens show for `O=C(Nc1ccc(N2CCOCC2)cc1)c1ccc2nc(-c3ccco3)c(-c3ccco3)nc2c1`?
A340 absorber: 1.1; MK inhibit: 10; NADH coupling: 6%; Spn DPM-DC inh: inactive; Spn PMK inh: 5; Fluor 339 460: 1

What do the screens show for `O=c1cc(Cn2ccnc2)c2cc3c(cc2o1)CCC3`?
A340 absorber: 1; MK inhibit: 10; NADH coupling: 12%; Spn DPM-DC inh: inactive; Spn PMK inh: 13; Fluor 339 460: 2.2*

Results for COc1ccc(-c2ccc(-c3noc(-c4ccco4)n3)c(OC)n2)cc1 ?
A340 absorber: 1.2; MK inhibit: 10; NADH coupling: 6%; Spn PMK inh: 1; Fluor 339 460: 3.7*

What do the screens show for `Cc1c(CCC(=O)O)c(=O)oc2cc3occ(-c4ccc(F)cc4)c3cc12`?
A340 absorber: 1.1; MK inhibit: 11; NADH coupling: 9%; Spn DPM-DC inh: inactive; Spn PMK inh: 8; Fluor 339 460: 1.6

What do the screens show for `COc1nc(-c2ccccc2)ccc1-c1noc(C)n1`?
A340 absorber: 1.1; MK inhibit: 9; NADH coupling: 6%; Spn DPM-DC inh: inactive; Spn PMK inh: 0; Fluor 339 460: 1.3

Results for CC(C)(C)c1csc(NC(=O)c2cccs2)n1 ?
A340 absorber: 1.1; MK inhibit: 5; NADH coupling: 2%; Spn DPM-DC inh: inactive; Spn PMK inh: 0; Fluor 339 460: 1.2

How did CC1(C)Cc2nc3oc4c(NCc5ccccc5)ncnc4c3cc2CO1 do in these assays?
A340 absorber: 1; MK inhibit: 8; NADH coupling: 7%; Spn PMK inh: 5; Fluor 339 460: 3.8*

Results for Cc1cc(NC(=O)c2ccccc2-c2ccccc2C(=O)O)no1 ?
A340 absorber: 1; MK inhibit: 1; NADH coupling: 9%; Spn DPM-DC inh: inactive; Spn PMK inh: 20; Fluor 339 460: 1.1

Results for Cc1cc(C(F)(F)F)nn1CCCNC(=O)c1cnccn1 ?
A340 absorber: 1.1; MK inhibit: 4; NADH coupling: 1%; Spn DPM-DC inh: inactive; Spn PMK inh: 0; Fluor 339 460: 1.1

Results for CC(C)Cn1c(N)c(C(=O)COC(=O)c2cc(-c3ccco3)nc3ccccc23)c(=O)n(C)c1=O ?
A340 absorber: 1; MK inhibit: 0; NADH coupling: 1%; Spn PMK inh: 0; Fluor 339 460: 2.1*

Source: PubChem
